Source: PubChem BioAssay
TSHR agonist = activates the human thyroid stimulating hormone receptor; P16473; HEK293-CNG-TSHR cells (CNG channel as cAMP sensor), membrane potential dye, cAMP; Potency, µM (highest dose often 57.1 µM), without a hit: at the highest dose activation, usual class: activators; actives 0.48% (n = 73,000); AID 926; active = well fitted activation curve with a large enough effect in the main read-out, with a control signal flat, not every such curve was filed as active; inconclusive = small, poorly fitted or top-dose-only effect, or a change in a side signal; inactive = no such curve, though single readings can be large or run the other way; % of control where 0% means no effect;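 note: the control signal comes from parental cells without the receptor; potency is the fitted concentration of half-maximal effect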
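cAMP rise detected as CNG-channel membrane depolarization by fluorescent dye (emission 590 nm), 30 min after compound, following 60 min dye loading containing 100 uM RO 20-1724 at room temperature. Cells: TSHR/CNG HEK 293, with parental CNG HEK 293 as control.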
Tau filament bind = tau filament binding; actives 2% (n = 71,000); Potency, µM (series often up to 57.1 µM), for the others: at the highest dose activity change, negative = inhibition; P10636; recombinant tau filaments, thioflavin S fluorescence, 15 h; filaments grown with octadecylsulfate alongside compound; active = well fitted curve in the direction sought with a large enough effect; inconclusive = small, poorly fitted or top-dose-only effect, or another doubt; inactive = no such curve, though single readings can be large; an effect the other way counts as inactive or inconclusive;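 note: potency is the fitted concentration of half-maximal effect; % is set by controls: 0 for no effect and ±100 for the full control effect; actives lower thioflavin S fluorescence by blocking filaments or displacing dye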
Target sequence (P10636 whole entry, looked up): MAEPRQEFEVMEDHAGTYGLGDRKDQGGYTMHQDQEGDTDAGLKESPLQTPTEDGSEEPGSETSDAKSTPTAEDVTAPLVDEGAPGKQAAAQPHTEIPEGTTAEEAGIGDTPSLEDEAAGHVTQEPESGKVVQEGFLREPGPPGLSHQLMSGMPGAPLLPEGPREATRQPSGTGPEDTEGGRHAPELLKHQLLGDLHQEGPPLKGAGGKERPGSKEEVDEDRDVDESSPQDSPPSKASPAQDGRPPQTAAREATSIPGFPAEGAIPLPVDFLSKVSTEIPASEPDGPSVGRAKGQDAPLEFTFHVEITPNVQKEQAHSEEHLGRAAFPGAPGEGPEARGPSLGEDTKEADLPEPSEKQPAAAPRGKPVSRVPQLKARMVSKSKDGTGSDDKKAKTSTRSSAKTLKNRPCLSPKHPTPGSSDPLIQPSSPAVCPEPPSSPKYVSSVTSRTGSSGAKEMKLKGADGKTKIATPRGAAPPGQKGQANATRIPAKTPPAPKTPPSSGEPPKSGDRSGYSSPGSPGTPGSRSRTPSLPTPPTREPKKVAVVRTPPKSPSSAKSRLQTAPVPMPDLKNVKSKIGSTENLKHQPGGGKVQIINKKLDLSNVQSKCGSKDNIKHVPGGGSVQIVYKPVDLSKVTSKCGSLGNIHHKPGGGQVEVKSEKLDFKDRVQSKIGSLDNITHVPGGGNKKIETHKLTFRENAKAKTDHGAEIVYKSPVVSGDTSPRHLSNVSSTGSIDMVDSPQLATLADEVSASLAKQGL
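ThS-based fibril read: tau 1 uM final, inducer ODS 30 uM final, 37 C for 15 h, ex 450/em 510 nm.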
Hsp90 Hop PPI = changes Hsp90-Hop TPR2A binding signal, up or down | AlphaScreen TPR2A-His6 binding biotin-Hsp90 C-terminal peptide | Potency, µM (doses to about 57 µM), for inactives: top-dose activity change, negative = inhibition | actives 0.44% (n = 71,000); active = well fitted curve in either direction with a large enough effect; inconclusive = small, poorly fitted or top-dose-only effect, or another doubt; note: potency is the fitted concentration of half-maximal effect; % is set by controls: 0 for no effect and ±100 for the full control effect
Pol III holo inh = inhibitors of bacterial DNA polymerase III holoenzyme | reconstituted DNA polymerase III holoenzyme replication, biochemical | AID 603 | Potency, µM (doses to about 57.1 µM), without a hit: at the top dose activity change, negative = inhibition | actives 0.25% (n = 71,000); active = well fitted curve in the direction sought with a large enough effect; inconclusive = small, poorly fitted or top-dose-only effect, or another doubt; inactive = no such curve, though single readings can be large; an effect the other way counts as inactive or inconclusive; note: potency is the fitted concentration of half-maximal effect; % is set by controls: 0 for no effect and ±100 for the full control effect
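Reconstituted *E. coli* holoenzyme (0.35 nM Pol III, 1 nM beta, 154 nM SSB, 2 nM primase) was preincubated with compound for 15 min at RT. Synthesis on 1.4 nM ssM13Gori ran 35 min, then was stopped with PicoGreen/EDTA and read as dsDNA fluorescence.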
HEK293 cAMP ctrl = counter-screen for TSHR agonists: cAMP increase in parental HEK293 | actives 2.5% (n = 73,000) | parental HEK293 CNG cAMP sensor, membrane potential fluorescence | AID 938 | Potency, µM (highest dose often 57.1 µM), inactives show at the top dose activation, hits mostly activators; active = well fitted curve in the direction sought with a large enough effect; inconclusive = small, poorly fitted or top-dose-only effect, or another doubt; inactive = no such curve, though single readings can be large; an effect the other way counts as inactive or inconclusive; note: potency is the fitted concentration of half-maximal effect; % of control where 0% means no effect; nearly all actives have a fitted effect of over 55% in size
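Parental HEK 293 cells stably expressing a cAMP-gated CNG channel were loaded with membrane potential dye containing 100 uM RO 20-1724 for 60 min. Compound added for 30 min; depolarization read as fluorescence intensity at 590 nm.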
Hsp90 TPR2A CRC = confirmation and counter-screen of Hsp90 TPR2A co-chaperone interaction disrupters. shares compounds with Hsp90 Hop PPI. AlphaScreen TPR2A-His6 / biotin-Hsp90 peptide binding. activity, negative = inhibition, % at 40 µM or 46 µM, hits read low. actives 100% (n = 45). AID 632;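 active = compound lowering the Hsp90 and TPR2A binding signal, whether or not the linker counterscreen also flagged it as an artifact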
tau ThS displ = tau filament binding by ThS displacement; shares compounds with Tau filament bind; recombinant tau filaments, Thioflavin S fluorescence displacement; Potency, µM; actives 40% (n = 60)
aSyn ThS bind = displaces Thioflavin S from alpha-synuclein fibrils. shares compounds with Tau filament bind. recombinant alpha-synuclein fibrils, ThS fluorescence displacement. Potency, µM. actives 40% (n = 60)
Abeta ThS bind = displaces Thioflavin S from Abeta1-42 fibrils | Potency, µM | Abeta1-42 fibrillization, thioflavin S fluorescence, overnight 37 C | shares compounds with Tau filament bind | actives 50% (n = 60)
* marks the source's active call; other numbers are inactive results; [ ] = another dose, or the depositor's remark. Hits are enriched below; roughly 5.1% of the tested compounds scored in any of these assays. Unless noted, calls come from the whole dose curve.

`C[Si](C)(c1ccc(C(=O)O)cc1)c1ccc(C(=O)O)cc1` gave TSHR agonist 1%[11.4 µM], Tau filament bind 5%[11.4 µM], Hsp90 Hop PPI 0%[11 µM], Pol III holo inh -15%[11.4 µM] and HEK293 cAMP ctrl 23%[11.4 µM].
`CC#C[C@@]1(O)CC[C@H]2[C@@H]3CCC4=CC(=O)CCC4=C3[C@H](c3ccc(N(C)C)cc3)C[C@]21C` gave TSHR agonist -10%[25.6 µM], Tau filament bind -28%[25.6 µM], Hsp90 Hop PPI inconclusive, Pol III holo inh 8%[25.6 µM] and HEK293 cAMP ctrl -9%[25.6 µM].
Screening CCCCNC(=O)CSc1nc2ccccc2c(=O)n1C1CCCC1 returned TSHR agonist inconclusive, Tau filament bind -1%, Hsp90 Hop PPI 1%, Pol III holo inh -3%, HEK293 cAMP ctrl inconclusive and Hsp90 TPR2A CRC -100*[alpha-screen platform artifact].
Screening CCN(CC)C(=O)c1sc2nc(-c3ccccn3)[nH]c(=O)c2c1C returned TSHR agonist inconclusive, Tau filament bind -35%, Hsp90 Hop PPI 7.9µM*, Pol III holo inh -4%, HEK293 cAMP ctrl inconclusive and Hsp90 TPR2A CRC -99*[alpha-screen platform artifact].
`c1ccc(-c2nn3c(C4COc5ccccc5O4)nnc3s2)cc1` (stereo not drawn) gave TSHR agonist 20%, Tau filament bind 2%, Hsp90 Hop PPI -3%, Pol III holo inh -2% and HEK293 cAMP ctrl 9%.
For Brc1ccc(-c2nn3c(-c4ccccn4)nnc3s2)o1 the results were TSHR agonist 3%, Tau filament bind inconclusive, Hsp90 Hop PPI 7.9µM*, Pol III holo inh inconclusive, HEK293 cAMP ctrl 6% and Hsp90 TPR2A CRC -99*[alpha-screen platform artifact].
O=c1c2ccc(-c3nnc4n3-c3ccccc3SC4)cc2nc2n1CCCCC2 was read as TSHR agonist 2%, Tau filament bind -5%, Hsp90 Hop PPI 0%, Pol III holo inh 0% and HEK293 cAMP ctrl -1%.
Screening O=C(CN1C(=O)CCC1=O)Nc1nc(-c2ccccn2)cs1 returned TSHR agonist -5%, Tau filament bind -3%, Hsp90 Hop PPI 2.5µM*, Pol III holo inh -3%, HEK293 cAMP ctrl 14% and Hsp90 TPR2A CRC -100*[alpha-screen platform artifact].
Screening CN(C)c1ccc(C(=C2C=CC(=[N+](C)C)C=C2)c2ccc(N(C)C)cc2)cc1 returned TSHR agonist inconclusive, Tau filament bind 0.13µM*, Hsp90 Hop PPI inconclusive, Pol III holo inh 40µM*, HEK293 cAMP ctrl -40%, tau ThS displ 0.18µM*, aSyn ThS bind 0.15µM* and Abeta ThS bind 0.15µM*.
For O=C(O)c1ccc(Cl)c(S(=O)(=O)Nc2ccccc2F)c1 the results were TSHR agonist -1% and HEK293 cAMP ctrl -1%.
Cc1ccccc1OCCCCCNCCO was read as TSHR agonist 9% and HEK293 cAMP ctrl 17%.
Screening O=S(=O)(NCC1CC1)c1cccc(S(=O)(=O)N2CCCC2)c1 returned TSHR agonist 0%, Tau filament bind 3%, Hsp90 Hop PPI 2%, Pol III holo inh -4% and HEK293 cAMP ctrl 9%.
Screening Cc1ccc(-c2cc(C(=O)NCc3ccco3)c3ccccc3n2)o1 returned Tau filament bind -6%, Hsp90 Hop PPI -13%, Pol III holo inh -13% and HEK293 cAMP ctrl 5%.
O=S(=O)(Nc1cccc2ncccc12)c1cccs1 was read as TSHR agonist inconclusive, Tau filament bind -3%, Hsp90 Hop PPI 16µM*, Pol III holo inh 3%, HEK293 cAMP ctrl inconclusive and Hsp90 TPR2A CRC -100*[alpha-screen platform artifact].
Cn1cccc1C(=O)Nc1nc(-c2ccccn2)cs1 was read as TSHR agonist inconclusive, Tau filament bind inconclusive, Hsp90 Hop PPI 6.3µM*, Pol III holo inh -6%, HEK293 cAMP ctrl inconclusive and Hsp90 TPR2A CRC -100*[alpha-screen platform artifact].
